In PubChem BioAssay AID493170 (National Center for Advancing Translational Sciences (NCATS), 2011):
Results filed as inconclusive are left out. A call without a number means that no potency is given here. Calls of active or inactive are those of the source. The call rests on the fitted dose curve; in most records, active means well fitted inhibition curve with a large enough effect; inconclusive means small, poorly fitted or top-dose-only effect, or effect the other way; inactive means flat fitted curve, though single readings scatter.

target: Ubiquitin carboxyl-terminal hydrolase 2 (Homo sapiens) (UniProt O75604); assay: Ub-rhodamine 110 based assay for inhibitors Ubiquitin-specific Protease USP2a; settings: USP2a Ub-rhodamine110 cleavage, fluorescence; series mostly up to 38.3 µM; further: nearly all actives have a fitted effect of over 50% in size
Sequence (O75604 whole entry, looked up): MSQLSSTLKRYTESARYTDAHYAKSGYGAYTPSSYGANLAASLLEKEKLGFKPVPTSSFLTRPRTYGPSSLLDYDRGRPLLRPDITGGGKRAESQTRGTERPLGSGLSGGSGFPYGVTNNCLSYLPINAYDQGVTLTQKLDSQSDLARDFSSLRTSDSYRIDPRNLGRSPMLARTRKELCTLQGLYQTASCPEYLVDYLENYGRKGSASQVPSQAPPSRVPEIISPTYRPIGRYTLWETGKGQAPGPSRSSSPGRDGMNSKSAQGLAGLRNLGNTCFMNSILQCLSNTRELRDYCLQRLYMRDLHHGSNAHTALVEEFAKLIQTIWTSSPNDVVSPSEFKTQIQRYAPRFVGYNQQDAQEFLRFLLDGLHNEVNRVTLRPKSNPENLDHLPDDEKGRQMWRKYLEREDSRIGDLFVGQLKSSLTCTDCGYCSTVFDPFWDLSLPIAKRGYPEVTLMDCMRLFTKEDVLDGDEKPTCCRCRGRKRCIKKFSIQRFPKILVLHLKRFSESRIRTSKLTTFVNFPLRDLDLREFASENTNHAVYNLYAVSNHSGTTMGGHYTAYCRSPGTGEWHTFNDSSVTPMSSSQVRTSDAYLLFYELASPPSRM
Method in brief: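 5 nM USP2a preincubated with compounds for 30 min at RT in 20 mM Tris-HCl pH 8.0, 2 mM CaCl2, 2 mM beta-mercaptoethanol, 0.05% CHAPS. Cleavage of 150 nM Ub-rhodamine 110 read kinetically (Ex 485/Em 531) for 7 min.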
Potency means the concentration at half of the fitted maximal effect.

Row | SMILES | Potency
1 | COc1ccc(NC(=O)CN(Cc2ccccc2)S(C)(=O)=O)cc1 | inactive
2 | Cc1ccc2oc(=O)c3cnn(CC(=O)NCCCOC(C)C)c3c2c1 | inactive
3 | Cc1cc(C)n2cc(CSc3nnnn3-c3ccccc3C)nc2n1 | inactive
4 | Cc1ccc(C(=O)N(C)CC(=O)Nc2cccc(C)c2C)o1 | inactive
5 | C#CCOCCOCCOCCNc1nc(N2CCN(C(=O)CCCCCCCCCCNC(=O)[C@@H](CCC(=O)O)n3cc(CCCCCN)nn3)CC2)nc(N2CCN(C(=O)CCCCCCCCCCNC(=O)[C@H]([C@@H](C)CC)n3cc(CCCCCN)nn3)CC2)n1 | inactive
6 | O=C1COc2ccc(C(=O)COC(=O)/C=C/c3ccc(Br)o3)cc2N1 | 2.24 µM (active)
7 | Cc1ccc(-c2ccc(CCC(=O)O)n2NC(=O)c2cccs2)cc1 | inactive
8 | Cc1ccc([C@H]2C(C(=O)O)=CC[C@@H](c3ccc(Cl)cc3)N2S(=O)(=O)c2ccc(C)cc2)cc1 | 11.2 µM (active)
9 | CCN=C1SC(C(=O)Nc2cccc(OCC)c2)CC(=O)N1CC (stereo not given) | inactive
10 | CCCCn1c(SCC(=O)N2CCC(C)CC2)nc2cc(S(N)(=O)=O)ccc21 | inactive
11 | Cc1ccc(S(=O)(=O)N2[C@@H](c3ccc(Cl)cc3)C(C(=O)O)=CC[C@H]2c2ccc(C(C)C)cc2)cc1 | 10 µM (active)
12 | CC(C)n1c(/C=C/[C@H](O)C[C@H](O)CC(=O)O)c(-c2ccc(F)cc2)c2ccccc21 | inactive
13 | N#C/C(=C(/O)CSc1nnc(Cc2cccs2)n1C1CCCCC1)c1nc2ccccc2[nH]1 | 7.08 µM (active)
14 | O=C(Nc1cccc(-c2nn[nH]n2)c1)c1ccc(Br)s1 | inactive
15 | CC1(C)CC(=O)C=C(NCc2cccs2)C1 | inactive
16 | O=C1/C(=C/C=C/c2ccco2)SC(=S)N1c1ccc(O)cc1 | 3.55 µM (active)
17 | CC1CCCC(NC(=O)C2N(CCCN3CCCC3)C(=O)C3C(C(=O)Nc4ccc(Cl)cc4)C4C=CC32O4)C1C (stereo not given) | inactive
18 | C#CCOCCOCCOCCNc1nc(N2CCN(C(=O)CCCCCCCCCCNC(=O)[C@@H](CCC(=O)O)n3cc(CCCCCN)nn3)CC2)nc(N2CCN(C(=O)CCCCCCCCCCNC(=O)[C@H](CCCCN)n3cc(C[C@@H](C)CC)nn3)CC2)n1 | inactive
19 | CC1CCN(c2ccc3c(c2)S(=O)(=O)c2cccc(C(=O)NC4CC4)c2C3=O)CC1 | inactive
20 | CCc1c(O)nc(SCC(=O)Nc2ccccc2OC)[nH]c1=O | inactive

Row | SMILES | Potency
21 | Cc1cc(NC(=O)CN2C(=O)NC3(CCCCC3C)C2=O)no1 (stereo not given) | inactive
22 | CCOc1ccc(S(=O)(=O)N(CC(=O)O)c2ccccc2)cc1 | inactive
23 | CC(C)CC(c1nnnn1CC1CCCO1)N1CCN(c2nc3ccccc3s2)CC1 (stereo not given) | inactive
24 | CC(C)CC(=O)NC(=S)Nc1nc(-c2ccc(Cl)cc2)cs1 | inactive
25 | CC(C)OCCCNC(=O)c1c(N)n(/N=C/c2ccccn2)c2nc3ccccc3nc12 | inactive
26 | CC1CCCCC1NC(=O)CSCC(=O)O (stereo not given) | inactive
27 | COc1ccc(C(=O)C[N+]2(C)CCOCC2)cc1 | inactive
28 | Cc1cc(C(=O)Nc2ccccc2N2CCOCC2)c2ccccc2n1 | inactive
29 | Cc1nn(CC(=O)Nc2cccc(S(N)(=O)=O)c2)c(C)c1[N+](=O)[O-] | inactive
30 | CCc1cc2c(=O)c(-c3nc4ccccc4n3C)coc2c(CN2CCCCC2C)c1O (stereo not given) | inactive
31 | Cc1ccc(/C(N)=N/OC(=O)Oc2ccccc2)cc1 | inactive
32 | C=CCn1c(Br)nc2c1c(=O)n(C)c(=O)n2C | inactive
33 | Cc1ccc(N=C2NC(=O)/C(=C/C=C/c3ccco3)S2)cc1C | 5.01 µM (active)
34 | C=CCn1c(NCc2cc(C)ccc2O)nc2ccccc21 | inactive
35 | CCCOc1ccc(/C=C2\SC(=S)N(CC3CCCO3)C2=O)cc1 (stereo not given) | inactive
36 | Cc1ccc(C(=O)c2coc3c2C(=O)C(=O)c2ccccc2-3)cc1 | inactive
37 | CCCCCCCCCCCCCCCC[N+](C)(C)CCN(Cc1ccc(OC)cc1)c1ncccn1 | 11.2 µM (active)
38 | CCn1c(COc2ccc(C)cc2)nnc1SCC(=O)Nc1ccc2c(c1)OCCO2 | inactive
39 | CC(C)OCCCNC(=O)CN1C(=O)CC(C)(C)S(=O)(=O)c2ccccc21 | inactive
40 | CC(C)Oc1ccc(C(=O)Nc2ccc(N3CCCC3)cc2)cc1 | 10 µM (active)
